# Bioassay records deposited in PubChem by National Center for Advancing Translational Sciences (NCATS).
# A selection: hits, their analogues and other compounds. The true share with any hit is near 7.9%.
# MCF10A rerep – induces DNA re-replication in MCF 10a normal breast cells; MCF 10A DNA re-replication, Hoechst nuclear intensity, 48 h; Potency, µM (doses to about 46.1 µM), without a hit: at the highest dose activity, positive = re-replication, usual class: activators; actives 2.9% (n = 350,000); AID 624296; note: % of control where 0% means no effect; nearly all actives have a fitted effect of over 50% in size
# HT1080-NT tox – kills 2HG-producing HT-1080-NT fibrosarcoma cells. HT-1080-NT fibrosarcoma viability, CellTiter-Glo ATP luminescence, 48 h. Potency, µM (titrated, usually from 46.1 µM), inactives show at the top dose activity, negative = less viability, usual class: cytotoxic. actives 1.6% (n = 360,000). AID 686970;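 note: NT is the 2HG producing partner of a matched IDH1 knockdown line; 0% = DMSO-treated cells and -100% = media-only wells without cells; nearly all actives have a fitted effect of over 55% in size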
#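 HT-1080-NT fibrosarcoma cells (2HG-overproducing), 750 cells/well in RPMI with 5% FBS, dosed after 2 h and incubated 48 h at 37C. CellTiter-Glo luminescence normalized to DMSO and no-cell wells; concentration-response curves fitted and classed.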
# HT1080 IDH1KD tx – toxicity to HT-1080 IDH1 knockdown cells (counter line); HT-1080 IDH1 knockdown viability, ATP luminescence, 48 h; Potency, µM (doses to about 46.1 µM), for the others: at the highest dose activity, negative = toxicity, most hits filed as cytotoxic; actives 2% (n = 360,000); AID 686971;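 note: 0% = DMSO wells and -100% = cell-free medium wells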
#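 Luminescent ATP read-out (CellTiter-Glo, 10 min at room temperature) after 48 h compound exposure at 37 °C gave viability of IDH1-knockdown HT-1080 cells. Activity was normalised to DMSO and cell-free wells, then fitted as concentration-response curves.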
# KB-V1 cytotox – kills drug-selected multidrug resistant KB-V1 cells. KB-V1 MDR cells viability, CellTiter-Glo, 72 h. Potency, µM (highest dose often 46.1 µM), hits mostly cytotoxic. actives 3.4% (n = 400,000); note: % is set by controls: 0 for no effect and ±100 for the full control effect; nearly all actives have a fitted effect of over 60% in size
#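 Cells of the MDR subline KB-V1 are plated, dosed with compound at multiple concentrations, and incubated 72 h at 37 degrees C; CellTiter-Glo is then added and luminescence read after 10 min.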
# SW480 rereplic – inducers of DNA re-replication in SW480 colon cancer cells; Potency, µM (doses to about 46.1 µM), without a hit: top-dose re-replication activation, most hits filed as activators; actives 1.8% (n = 340,000); SW480 DNA re-replication, Hoechst DNA content imaging, 48 h; note: % of control where 0% means no effect; nearly all actives have a fitted effect of over 55% in size
#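 Cells (250 per well) received 23 nL compound or DMSO by pin tool and were kept 48 hr at 37 C, 5% CO2. Nuclei were then stained with Hoechst for 40 min and scanned for DNA content.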
# KB-3-1 cytotox – kills parental KB-3-1 adenocarcinoma cells; actives 1.4% (n = 400,000); Potency, µM (doses to about 46.1 µM), usual class: cytotoxic; KB-3-1 viability, CellTiter-Glo ATP luminescence, 72 h; note: % is set by controls: 0 for no effect and ±100 for the full control effect; nearly all actives have a fitted effect of over 60% in size
#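 Using CellTiter-Glo luminescence, growth of non-resistant KB-3-1 adenocarcinoma cells is assessed 72 h after pin-tool compound addition at 37 °C. Normalized responses across the concentration series yield fitted curves.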
# Starred values were filed as active, the others as inactive; i = inactive; ? = inconclusive; nt = no result given; [ ] = dose if it differs, or a comment. Calls come from the whole dose curve; as a rule, active = well fitted curve in the direction sought with a large enough effect; inconclusive = small, poorly fitted or top-dose-only effect, or another doubt; inactive = no such curve, though single readings can be large; an effect the other way counts as inactive or inconclusive. Potency is the fitted concentration of half-maximal effect.
SMILES,MCF10A rerep,HT1080-NT tox,HT1080 IDH1KD tx,KB-V1 cytotox,SW480 rereplic,KB-3-1 cytotox
CN1CC2(Cc3c1ccc1ccccc31)C(=O)OC(C)(C)OC2=O,25.4%,23.1µM*,?,?,8.7%,?
CC(C)N(C(=O)c1ccc2nc(-c3ccccc3)c(-c3ccccc3)nc2c1)C(C)C,?,-17.8%,-23.2%,23.1µM*,-2.3%,?
COc1ccc(CCNC(=O)c2cnn3ccccc23)c(OC)c1OC,4.7%,23.8%,12.4%,i,-16.2%,i
COc1ccc(-c2cc(C(F)(F)F)nc(NCc3ccc(Cl)cc3)n2)cc1,nt,nt,nt,i,nt,i
COc1ccc(/C=C2\Oc3ccccc3C2=O)cc1,-29.7%,9.6%,-2.5%,?,-2.3%,?
C=CCOc1ccc(/C=N/N2C(=O)C(CC(=O)Nc3ccc(F)cc3F)SC2=NC)cc1 (stereo not given),?,14.6µM*,?,?,?,?
O=C1c2ccccc2C(=O)N1CN(C(=O)COc1ccc(Cl)cc1Cl)c1cccc(F)c1,2.9%,-1.7%,-19.1%,i,-30.8%,i
CC1CC(C)CN(S(=O)(=O)c2ccc(C(=O)Nc3nnc(C4CC4)o3)cc2)C1 (stereo not given),18.0%,-17.5%,-6.5%,5.17µM*,16.6%,?
CC(C)CN1C(=O)CN(S(C)(=O)=O)CC1(C)C(=O)Nc1ccc2c(c1)OCCO2 (stereo not given),nt,-1.4%,-0.1%,i,nt,i
CCN1CCN(Cc2ccc(NC(=O)c3ccc(C)c(NC(=O)c4cncc(-c5cccs5)c4)c3)cc2C(F)(F)F)CC1,5.17µM*,20.6µM*,18.4µM*,?,?,?
CCCCCCCCCCCCCC[N+](C)(C)C,45.7%,nt,nt,nt,?,nt
CCOc1cc(S(=O)(=O)NCCc2ccc(OC)c(OC)c2)c(OCC)cc1-n1cnnn1,12.7%,5.5%,11.9%,i,0.2%,i
CCOC(=O)C1(Cc2cccc(Cl)c2)CCCN(C(=O)c2ccoc2C)C1 (stereo not given),?,-1.6%,-6.6%,i,16.4µM*,i
O=C(NCCc1cccs1)C1CC1,-1.9%,8.8%,15.4%,i,0.5%,i
COc1ccccc1C1=NN(C2=NN=C(N)Cc3ncnn32)C(O)(C(F)(F)F)C1 (stereo not given),0.581µM*,-2.6%,-5.1%,i,56.3%,i
Cc1cc(OCCCCCNCCO)cc(C)c1Cl,?,?,15.8µM*,i,?,i
COc1ccc(CCNC(=O)Cc2cccs2)cc1,0.6%,17.0%,11.0%,i,-1.9%,i
Cc1ccc(C)c(NCC(=O)c2ccc(Cl)cc2)c1,23.1µM*,-5.0%,0.1%,i,?,i
COc1cc(Cl)c(NC(=O)c2cc(CN3CCCC3)on2)c(OC)c1,nt,nt,nt,i,nt,i
Cc1ccc(C(=O)c2cnc3ccccc3c2-c2ccccc2)cc1,?,-10.8%,-17.6%,16.4µM*,18.1%,i
Nc1ccc2c(c1)C(=O)Cc1ccccc1S2,2.3%,-2.3%,-13.9%,i,4.6%,i
COc1ccc(CN2C[C@@H](CO)O[C@@H](n3cnc4c(N5CCN(c6ccccc6)CC5)ncnc43)C2)cc1,nt,?,18.4µM*,i,nt,i
CC(=O)OCCSc1c(-c2ccccc2)c2cc(Cl)ccc2[nH]c1=O,12.1%,-0.6%,-2.4%,23.1µM*,-50.0%,i
Cc1cc(N2CCN(c3ccc([N+](=O)[O-])c4cccnc34)CC2)c2ccccc2n1,?,?,?,?,8.5%,16.4µM*
